HTT aggregate: mutant huntingtin aggregation inhibition; actives 1.1% (n = 220,000); PC12 HttQ103-GFP aggregates, Acumen cytometry, 40 h; Potency, µM (top dose mostly 46.1 µM), most hits filed as inhibitors; AID 1688; note: nearly all actives have a fitted effect of over 60% in size
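Inducible Q103 Huntingtin exon 1–GFP PC12 line, 1500 cells/well in phenol red free DMEM with 5% equine and 5% calf serum. Tebufenozide 100 nM induced expression; compounds titrated; aggregates quantified by cytometry.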
CBFb-RUNX1 inh: blocks binding between human CBF-beta and RUNX1; AID 1477; AlphaScreen CBFb-His/RUNX1-biotin binding, biochemical; Potency, µM (series often up to 59.8 µM), actives largely listed as inhibitors; 230,000 tested, under 10 active
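Proteins preincubated together for 20 min at RT before compound addition; 15 min later, nickel and streptavidin beads were added and left 90 min prior to AlphaScreen measurement.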
HTT ATP protect: protects HTT-Q103 PC12 cells, measured by ATP. PC12 HTT-Q103 induced, cytoprotection, ATP luminescence, 40 h. Potency, µM (top dose mostly 56.4 µM), usual class: activators. actives 0.14% (n = 230,000). AID 1471; note: nearly all actives have a fitted effect of over 45% in size
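PC12 cells stably carrying ecdysone-inducible Htt exon 1 (Q103)–GFP were induced with 100 nM tebufenozide (final) alongside library compounds in a dose series. Cytoprotection was scored as retained ATP by ATPlite luminescence.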
ALDH1A1 inh: inhibitors of human aldehyde dehydrogenase 1A1. P00352. Purified ALDH1A1, NADH fluorescence, propionaldehyde substrate. Potency, µM (doses to about 75.3 µM), hits mostly inhibitors. actives 7.3% (n = 220,000). AID 1030; active = well fitted inhibition curve with a large enough effect, not every such curve was filed as active; inconclusive = small, poorly fitted or top-dose-only effect, or another doubt; inactive = no such curve, though single readings can be large or run the other way
Target sequence (P00352 whole entry, looked up): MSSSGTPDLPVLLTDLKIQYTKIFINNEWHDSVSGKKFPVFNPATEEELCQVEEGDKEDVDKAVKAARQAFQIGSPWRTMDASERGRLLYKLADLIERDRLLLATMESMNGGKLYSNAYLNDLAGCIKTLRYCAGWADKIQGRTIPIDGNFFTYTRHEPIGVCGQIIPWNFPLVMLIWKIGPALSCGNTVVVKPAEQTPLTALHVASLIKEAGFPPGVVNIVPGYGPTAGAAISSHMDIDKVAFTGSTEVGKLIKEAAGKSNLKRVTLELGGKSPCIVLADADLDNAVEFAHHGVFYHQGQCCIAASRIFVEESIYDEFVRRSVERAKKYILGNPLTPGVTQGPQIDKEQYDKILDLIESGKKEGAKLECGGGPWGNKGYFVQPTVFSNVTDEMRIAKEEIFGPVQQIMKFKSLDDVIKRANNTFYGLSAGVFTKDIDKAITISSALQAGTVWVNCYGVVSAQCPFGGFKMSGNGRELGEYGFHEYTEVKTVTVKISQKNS
HPGD block: inhibitors of human 15-hydroxyprostaglandin dehydrogenase (HPGD). P15428. purified HPGD, NADH fluorescence kinetic, PGE2 substrate. Potency, µM, usual class: inhibitors. actives 4.3% (n = 150,000). AID 894; active = well fitted inhibition curve with a large enough effect, not every such curve was filed as active; inconclusive = small, poorly fitted or top-dose-only effect, or another doubt; inactive = no such curve, though single readings can be large or run the other way
Target sequence (P15428 whole entry, looked up): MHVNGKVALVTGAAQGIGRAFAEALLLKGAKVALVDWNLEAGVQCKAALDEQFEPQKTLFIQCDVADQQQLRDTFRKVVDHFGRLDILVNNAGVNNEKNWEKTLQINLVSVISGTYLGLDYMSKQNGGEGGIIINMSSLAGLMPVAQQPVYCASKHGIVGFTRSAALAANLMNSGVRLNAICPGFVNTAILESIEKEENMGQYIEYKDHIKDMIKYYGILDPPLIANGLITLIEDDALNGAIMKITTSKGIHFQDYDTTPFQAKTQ
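20 nM HPGD preincubated 15 min at room temperature with compound in 50 mM Tris-HCl pH 8, 0.01% Tween 20. Started with 1 mM NAD+ and 30 uM prostaglandin E2; NADH fluorescence (360/450 nm) read 5 times over 30-s intervals, last minus first.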
PNC assembly inh: blocks assembly of the perinucleolar compartment; PC3M PTB-GFP, PNC prevalence imaging, 16 h; hits give low values; activity change (PNC), negative = inhibition, % at 10 µM; actives 3.1% (n = 140,000); AID 2417;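 active = readout at or below -70, meaning at least 70% loss of cells showing the perinucleolar compartment, a nuclear body marking cancer cells; inconclusive = readout between -30 and a set limit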
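Compounds are pinned in duplicate onto adhered PC3M cells stably expressing GFP-tagged PTB and incubated 16 h at 37 C. Cells are then fixed, nuclei stained with Hoechst, and PNC-positive cells counted.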
A number is an active result; [ ] = another dose, or the depositor's remark. Hits are enriched below; roughly 11% of the tested compounds scored in any of these assays. Unless noted, calls come from the whole dose curve; as a rule, active = well fitted curve in the direction sought with a large enough effect; inconclusive = small, poorly fitted or top-dose-only effect, or another doubt; inactive = no such curve, though single readings can be large; an effect the other way counts as inactive or inconclusive.

Results for CCCCc1nc2c(c3c1C[C@H](C)OC3)CN(C(=O)NCc1ccco1)CC2 ?
CBFb-RUNX1 inh: inactive[13.1 µM]; HTT ATP protect: inactive[10 µM]; ALDH1A1 inh: inactive[13.5 µM]; HPGD block: inactive

What do the screens show for `O=C(NC(=S)Nc1ccc(S(=O)(=O)NC2CCCCC2)cc1)c1cccs1`?
HTT aggregate: inactive; CBFb-RUNX1 inh: inactive; HTT ATP protect: inactive[10 µM]; ALDH1A1 inh: inactive; PNC assembly inh: inconclusive

Results for COc1cccc(-c2nn3c(-c4cc(C)[nH]n4)nnc3s2)c1 ?
HTT aggregate: inactive; CBFb-RUNX1 inh: inactive; HTT ATP protect: inactive[0.074 µM]; ALDH1A1 inh: inactive; HPGD block: inactive; PNC assembly inh: inactive

Results for COc1ccc(C2CC(=O)N3CN(Cc4ccco4)CSC3=C2C#N)cc1 (stereo not drawn) ?
HTT aggregate: inactive; CBFb-RUNX1 inh: inactive; HTT ATP protect: inactive[0.074 µM]; ALDH1A1 inh: 10µM; HPGD block: 13µM; PNC assembly inh: inactive

How did COc1ccc(OC)c(NC(=O)CC2SC(=NCc3ccccc3)NC2=O)c1 (stereo not drawn) do in these assays?
HTT aggregate: inactive; CBFb-RUNX1 inh: inactive; HTT ATP protect: inactive; ALDH1A1 inh: 40µM

How did CNC(=O)C1C(=S)NC(N)=C(C#N)C1c1ccccc1 (stereo not drawn) do in these assays?
HTT aggregate: inactive[1.84 µM]; CBFb-RUNX1 inh: inactive; HTT ATP protect: inactive; ALDH1A1 inh: 17.8µM; HPGD block: inactive; PNC assembly inh: inactive

What do the screens show for `CCOC(=O)C1C2C=CC3(CN(Cc4ccccc4)C(=O)C13)O2` (stereo not drawn)?
HTT aggregate: inactive; CBFb-RUNX1 inh: inactive; HTT ATP protect: inactive; ALDH1A1 inh: inactive

What do the screens show for `CCN(CC)CCn1c(-c2ccccc2)nc2c(N3CCOCC3)nc(C)nc21`?
CBFb-RUNX1 inh: inactive; HTT ATP protect: inactive; ALDH1A1 inh: inconclusive; HPGD block: inconclusive

How did Cc1ccc(OCCN2C(=O)c3ccccc3C2=O)c([N+](=O)[O-])c1 do in these assays?
HTT aggregate: inactive; CBFb-RUNX1 inh: inactive; ALDH1A1 inh: inconclusive; HPGD block: inactive; PNC assembly inh: inactive

How did Cc1cc(C)c(-n2c(SCCS(=O)(=O)c3ccc(F)cc3)n[nH]c2=O)c(C)c1 do in these assays?
HTT aggregate: inactive[9.22 µM]; CBFb-RUNX1 inh: inactive; HTT ATP protect: inactive[10 µM]; ALDH1A1 inh: 14µM

Results for O=C1[C@H]2[C@H]3[C@H](O)[C@H](O)C/C(=N/OCc4ccccc4)[C@H]3CC[C@@H]2C(=O)N1Cc1ccc2c(c1)OCO2 ?
CBFb-RUNX1 inh: inactive[13.1 µM]; HTT ATP protect: inactive[10 µM]; ALDH1A1 inh: inactive[13.5 µM]

What do the screens show for `CCNc1c(C(=O)O)ccc2c1C(=O)c1ccccc1C2=O`?
HTT aggregate: inactive; CBFb-RUNX1 inh: inactive; HTT ATP protect: inactive[10 µM]; ALDH1A1 inh: inactive; HPGD block: inactive; PNC assembly inh: -84.6

Results for C=CCN1C(=O)/C(=C\c2cc(Br)c(OCc3ccccn3)c(OC)c2)SC1=S ?
HTT aggregate: inactive; CBFb-RUNX1 inh: inactive; ALDH1A1 inh: 0.282µM

Results for CCOc1ccc2sc(NS(=O)(=O)c3ccc(OC)c(OC)c3)nc2c1 ?
HTT aggregate: inactive; CBFb-RUNX1 inh: inactive; HTT ATP protect: inactive; ALDH1A1 inh: inconclusive; HPGD block: 16µM; PNC assembly inh: inactive

What do the screens show for `Cc1cccc(C(=O)Oc2csc(=S)n2C(=O)c2cccc(C)c2)c1`?
HTT aggregate: inactive; CBFb-RUNX1 inh: inactive; HTT ATP protect: inactive[1.9 µM]; ALDH1A1 inh: 8.91µM; HPGD block: 14.1µM; PNC assembly inh: inactive

Results for Cc1noc(C)c1-c1ccc2ncnc(NCc3cccc(F)c3)c2c1 ?
CBFb-RUNX1 inh: inactive

Results for c1cc2c3c(cccc3c1)NC1(CCCCCC1)N2 ?
HTT aggregate: inconclusive; CBFb-RUNX1 inh: inactive; HTT ATP protect: inactive[0.074 µM]; ALDH1A1 inh: 3.2µM; HPGD block: inconclusive; PNC assembly inh: inactive

What do the screens show for `C=C(CC[C@@H](C)[C@H]1CCC2[C@]1(C)CC[C@]13C[C@@]14CCC(OC(=O)/C=C/c1ccc(O)c(OC)c1)C(C)(C)[C@@H]4CC[C@@]23C)C(C)C` (stereo partly drawn)?
HTT aggregate: inactive; HTT ATP protect: inactive

Results for CCOC(=O)c1c(C)c(C(=O)OCC)n(C)c1C ?
HTT aggregate: inactive[9.22 µM]; CBFb-RUNX1 inh: inactive; HTT ATP protect: inactive[10 µM]; ALDH1A1 inh: inactive

Results for CCOC(=O)c1cc(C#N)c(N2CCN(C(=O)c3cccc(C(F)(F)F)c3)CC2)nc1C(F)(F)F ?
HTT aggregate: inactive[9.22 µM]; CBFb-RUNX1 inh: inactive; HTT ATP protect: inactive[10 µM]; ALDH1A1 inh: inconclusive

Results for O=C(Nc1cccnc1)c1sc(Nc2ccccc2)nc1-c1ccccc1 ?
HTT aggregate: inactive; CBFb-RUNX1 inh: inactive; HTT ATP protect: inactive[10 µM]; ALDH1A1 inh: inconclusive; HPGD block: inconclusive; PNC assembly inh: inactive

How did OCC#CCSc1nnc(-c2ccccc2Br)o1 do in these assays?
HTT aggregate: inactive; CBFb-RUNX1 inh: inactive; HTT ATP protect: inactive[10 µM]; ALDH1A1 inh: 20µM; HPGD block: inactive; PNC assembly inh: inactive

Results for CO/N=C/c1ccc(Sc2ccccc2)c([N+](=O)[O-])c1 ?
HTT aggregate: inactive; CBFb-RUNX1 inh: inconclusive; HTT ATP protect: inactive; ALDH1A1 inh: inactive; HPGD block: inactive; PNC assembly inh: inactive

How did Cc1nc2cnc(N(C)C)nc2n(C2CC2)c1=O do in these assays?
HTT ATP protect: inactive; ALDH1A1 inh: inconclusive

What do the screens show for `COc1ccc2cnn(CCOc3cc(C)ccc3C(C)C)c(=O)c2c1OC`?
HTT aggregate: inactive; CBFb-RUNX1 inh: inactive; ALDH1A1 inh: inactive; HPGD block: inactive; PNC assembly inh: -113.4

What do the screens show for `c1ccc2c(CSc3nnc(-c4ccncc4)o3)cccc2c1`?
HTT aggregate: inactive; CBFb-RUNX1 inh: inactive; HTT ATP protect: inactive; ALDH1A1 inh: inactive; HPGD block: 25µM; PNC assembly inh: inactive

How did O=c1[nH]c(=O)n(Cc2ccco2)c2c1C(C(F)(F)F)(C(F)(F)F)N=C(c1ccc(F)cc1)N2 do in these assays?
HTT aggregate: 1.26µM; CBFb-RUNX1 inh: inactive; HTT ATP protect: inactive[10 µM]; ALDH1A1 inh: inconclusive; HPGD block: inactive; PNC assembly inh: inactive

Results for COc1ccccc1N1CCN(C(=O)c2c(-c3ccccc3Cl)noc2C)CC1 ?
HTT aggregate: inactive[9.22 µM]; CBFb-RUNX1 inh: inactive; HTT ATP protect: inactive; ALDH1A1 inh: inactive; HPGD block: inactive; PNC assembly inh: inactive

How did Cc1ccc(S(=O)(=O)N2CCN(C(=O)CSc3nc4ccccc4o3)C2)cc1 do in these assays?
HTT aggregate: inactive; CBFb-RUNX1 inh: inactive; HTT ATP protect: inactive; ALDH1A1 inh: inactive; HPGD block: inactive; PNC assembly inh: inactive

Results for CC(C(=O)N1CCCCC1)n1sc2ccccc2c1=O (stereo not drawn) ?
HTT aggregate: inactive; CBFb-RUNX1 inh: inactive; HTT ATP protect: inactive[10 µM]; ALDH1A1 inh: inactive; HPGD block: 3.55µM; PNC assembly inh: inactive

What do the screens show for `c1ccc(CSc2ccc(-c3cccnc3)nn2)nc1`?
HTT aggregate: inactive; CBFb-RUNX1 inh: inactive; HTT ATP protect: inactive; ALDH1A1 inh: inactive

What do the screens show for `COc1ccc(-c2n[nH]c(=S)n2N)c(OC)c1`?
HTT aggregate: inactive; CBFb-RUNX1 inh: inactive; HTT ATP protect: inactive; ALDH1A1 inh: 25.1µM

What do the screens show for `CCC(=O)[C@@]1(C)[C@H](C)C[C@@H]2[C@@H]3CCC4=CC(=O)C=C[C@@]4(C)[C@H]3[C@H](O)C[C@]21C`?
HTT aggregate: inactive; CBFb-RUNX1 inh: inactive; HTT ATP protect: inactive; ALDH1A1 inh: inactive; HPGD block: inactive

Screens from PubChem.
